Source: PubChem BioAssay
Activity calls are given as the source filed them.

experiment: CREB reporter modulators under forskolin, primary screen, cell-based, PC12, CRE-LacZ reporter, forskolin-stimulated (AID 1146); details: luminescence, 4.5 h, higher = more signal, called active from +8 up or from −8 down;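 also: PC12 cells with 6xCRE LacZ reporter stimulated by forskolin 10 µM; beta-galactosidase reporter signal reflecting CREB driven transcription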

z-score, inactive:
COCCOC(=O)N1C(=O)[C@@]2(c3cc(C#Cc4ccc(OC)cc4)ccc31)[C@H](c1ccc(OCCO)cc1)N1[C@H](c3ccccc3)[C@H](c3ccccc3)OC(=O)[C@H]1[C@@H]2C(=O)N1CCN(c2ncccn2)CC1 0.559, C[N+](C)(C)CCCCCCNC(=O)[C@@H]1C[C@@H]2C(=O)N[C@@H](Cc3ccccc3)C(=O)N2[C@@H]1c1cccc(OCCO)c1 -1.04, CCOC(=O)C1=C[C@@H](C(C)(C)C)N(S(=O)(=O)c2ccc(C)cc2)[C@H]1c1ccc(F)cc1 0.81, COC(=O)c1c(CC[C@@H](CO)NC(=O)NCCn2cc(C3(O)CCCC3)nn2)oc(C(C)=O)c1C(=O)OC -0.194, NC(=O)N1C(=O)C2C(C1=O)C1C=C(c3ccc(CO)cc3)C2C(c2cccs2)N1Cc1cccc(OC(F)(F)F)c1 (configuration not stated) -1.58, NC(=O)[C@@H]1[C@H]2C(=O)O[C@H](c3ccccc3)[C@H](c3ccccc3)N2[C@H](c2ccc(O)cc2)[C@@]12C(=O)Nc1ccccc12 0.276, CC(C)N1C(=O)C[C@@](C(=O)NCC(F)(F)F)(c2ccc([N+](=O)[O-])cc2)[C@H]1c1ccc(CO)cc1 -1.24, COCCCNC(=O)[C@@]1(C)c2ccccc2C(=O)N(C(C)C)[C@H]1c1ccc(CO)cc1 0.174, C=C(/C(=C/C[C@H](OC(C)=O)c1ccccc1OCCO)c1cnc2ccccc2c1)C(C)C 1.49, C=CCNC(=O)[C@@H]1[C@H]2C(=O)O[C@H](c3ccccc3)[C@H](c3ccccc3)N2[C@H](c2ccc(O)cc2)[C@@]12C(=O)N(C(=O)OCCOC)c1ccc(C#CCNC(N)=O)cc12 0.273, O=C(OCc1ccccc1)C1=CCC2c3[nH]c4ccccc4c3C(=O)C1N2S(=O)(=O)c1ccccc1[N+](=O)[O-] (configuration not stated) -0.451, CC(C)=CCN[C@H](CO)c1ccccc1 0.0877, O=C(c1ccccc1)N1Cc2ccccc2C[C@@]2(COC(c3ccc(OCCCO)cc3)=N2)C1=O -0.152, COC(=O)[C@H](Cc1ccccc1)N1CC2=C[C@@H](C3CC3)n3c(=O)n(C)c(=O)n3[C@H]2[C@@H]1[C@@H](O)Cc1ccccc1 -0.269, COc1ccc(C#Cc2ccc3c(c2)[C@]2(C(=O)N3)[C@H](C(=O)NC[C@H](O)c3ccccc3)[C@H]3C(=O)O[C@H](c4ccccc4)[C@H](c4ccccc4)N3[C@@H]2c2ccc(O)cc2)cc1 -0.301, CC(C)C(=C=CC[C@@H](O)c1ccc(OCCO)cc1)C[C@@H](O)COCc1ccccc1 -1.23, CCCCCN1CC=CC23O[C@@H]4C=CCCOC(=O)C4[C@H]2C(=O)N(CCCCCO)[C@@H]3C1=O (some centres not stated) -0.443, CN1C=C(C(=O)OCCS(C)(=O)=O)C(C(=O)OCCS(C)(=O)=O)=CC(c2ccc(CO)cc2)=CC1C1CC1 (configuration not stated) -0.507, COc1cc(C(O)C2C=CC3C(=O)NC(=O)C3N2Nc2ccccn2)cc(OC)c1OC (configuration not stated) 0.329, CN(C)CCCC[C@@H]1NC(=O)[C@H]2C[C@@H](C(=O)NCCCCCCN)[C@@H](c3ccc(O)cc3)N2C1=O -0.139, Cc1ccc(S[C@]2(C(=O)NCCCN(C)C)CC(=O)N(Cc3cc(C(F)(F)F)cc(C(F)(F)F)c3)[C@@H]2c2ccc(CO)cc2)cc1 1.19, CC1(C)[C@@H]2CC(C(O)C3C=CC4C(=O)N(c5ccccc5)C(=O)C4N3Nc3ccc([N+](=O)[O-])cc3)=C[C@H]1C2 (some centres not stated) 0.617, O=C1c2ccccc2[C@](Cc2ccccc2I)(C(=O)NCC(F)(F)F)[C@H](c2ccc(CO)cc2)N1Cc1ccccc1Cl 0.779, C=C(COC)C(=O)CC[C@@H](OC(C)=O)c1ccc(CO)o1 0.283, COc1ccccc1CN1C(=O)c2ccccc2[C@@H](C(=O)NC2CC2)[C@@H]1c1ccc(CO)cc1 -1.03, COc1ccc(CCNC(=O)[C@@]2(Sc3ccc(C)cc3)CC(=O)N(C(C)C)[C@@H]2c2ccc(CO)cc2I)cc1 0.652, CCC[C@@H]1C[C@@]1(CCC)[C@@H](NS(=O)(=O)c1cccc2cccnc12)c1ccc(Cl)cc1 0.852
